Data published in article PMC7862700, “An all-to-all approach to the identification of sequence-specific readers for epigenetic DNA modifications on cytosine”.

What was measured:
Assay in all cases: DAPPL (digital affinity profiling via proximity ligation, sequencing); 10 mM Tris-HCl pH 7.5, 50 mM NaCl, 1 mM DTT, 4% glycerol, room temperature, 30 min; GST-TFs on glutathione beads, 16-mer random dsDNA library, 0.1% formaldehyde crosslink after washing; high values mean tight binding
FEV = biological target: T1, FEV (Homo sapiens, UniProt Q99581 1-238); settings: protein: recombinant; tags: N-terminal GST; dsDNA, one strand shown
T1 sequence: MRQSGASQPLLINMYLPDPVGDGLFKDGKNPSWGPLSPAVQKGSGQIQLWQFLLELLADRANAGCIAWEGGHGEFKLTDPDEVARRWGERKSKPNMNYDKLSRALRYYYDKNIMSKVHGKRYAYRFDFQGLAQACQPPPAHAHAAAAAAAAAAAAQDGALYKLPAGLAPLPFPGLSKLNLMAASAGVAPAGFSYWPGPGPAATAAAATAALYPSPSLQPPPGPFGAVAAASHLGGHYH
In short: (§1)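 Sequencing on an Illumina NextSeq500 followed washing, crosslinking with 0.1% formaldehyde, proximity ligation (BsaI/T4 ligase, 1 h, 37 °C) and PCR amplification of pools that had been incubated for 30 min at room temperature with 200 nmole of a random double-stranded 16-mer DNA library in Tris/NaCl/DTT/glycerol buffer. Each pool held DNA-barcoded human transcription factors, expressed in yeast as GST fusions and captured on glutathione beads, plus a tag-only sample. Binding signal is a hexamer's read frequency for a factor divided by its frequency in the tag-only sample.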

ETV5 = ETV5 (Homo sapiens, UniProt P41161 1-510); settings: protein: recombinant; tags: N-terminal GST; dsDNA, one strand shown
In short: as §1

HSF1 = HSF1 (Homo sapiens, UniProt Q00613 1-529); settings: protein: recombinant; tags: N-terminal GST; chain copies: 3; dsDNA, one strand shown
In short: as §1

SPIC = biological target: T2, SPIC (Homo sapiens, UniProt Q8N5J4 1-248); settings: protein: recombinant; tags: N-terminal GST; dsDNA, one strand shown
T2 sequence: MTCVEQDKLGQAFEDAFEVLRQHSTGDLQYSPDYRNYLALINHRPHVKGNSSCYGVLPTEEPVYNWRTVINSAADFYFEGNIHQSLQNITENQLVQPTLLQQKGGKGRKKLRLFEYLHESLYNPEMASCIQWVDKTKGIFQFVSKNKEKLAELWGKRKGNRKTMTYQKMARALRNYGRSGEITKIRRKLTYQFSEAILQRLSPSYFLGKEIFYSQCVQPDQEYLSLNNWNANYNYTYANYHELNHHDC
In short: as §1

ELF4 = ELF4 (Homo sapiens, UniProt Q99607 1-663); settings: protein: recombinant; tags: N-terminal GST; dsDNA, one strand shown
In short: as §1

ELK4 = biological target: T3, ELK4 (Homo sapiens, UniProt P28324-2 1-405); settings: protein: recombinant; tags: N-terminal GST; dsDNA, one strand shown
T3 sequence: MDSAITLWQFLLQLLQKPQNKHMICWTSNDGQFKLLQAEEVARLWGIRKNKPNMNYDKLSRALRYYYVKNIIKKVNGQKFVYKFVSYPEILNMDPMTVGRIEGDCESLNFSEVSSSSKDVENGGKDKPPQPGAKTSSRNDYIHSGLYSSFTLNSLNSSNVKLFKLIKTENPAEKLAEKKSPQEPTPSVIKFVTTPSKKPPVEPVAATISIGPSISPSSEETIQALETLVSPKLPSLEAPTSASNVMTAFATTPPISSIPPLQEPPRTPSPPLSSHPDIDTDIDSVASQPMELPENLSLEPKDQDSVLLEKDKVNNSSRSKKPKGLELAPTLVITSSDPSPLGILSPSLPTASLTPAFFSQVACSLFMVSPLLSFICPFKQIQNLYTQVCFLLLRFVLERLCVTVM
In short: as §1

ETV2 = biological target: T4, ETV2 (Homo sapiens, UniProt O00321 1-342); settings: protein: recombinant; tags: N-terminal GST; dsDNA, one strand shown
T4 sequence: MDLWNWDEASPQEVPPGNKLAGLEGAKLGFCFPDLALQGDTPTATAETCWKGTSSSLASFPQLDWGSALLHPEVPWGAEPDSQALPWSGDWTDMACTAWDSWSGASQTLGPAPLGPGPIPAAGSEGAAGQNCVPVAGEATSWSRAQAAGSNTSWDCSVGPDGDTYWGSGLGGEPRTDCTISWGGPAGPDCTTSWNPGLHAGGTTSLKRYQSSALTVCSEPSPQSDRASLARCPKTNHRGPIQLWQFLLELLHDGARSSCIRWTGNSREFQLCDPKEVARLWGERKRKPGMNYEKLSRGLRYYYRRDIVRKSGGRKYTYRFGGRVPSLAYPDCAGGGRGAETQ
In short: as §1

ELF3 = biological target: T5, ELF3 (Homo sapiens, UniProt P78545 1-371); settings: protein: recombinant; tags: N-terminal GST; dsDNA, one strand shown
T5 sequence: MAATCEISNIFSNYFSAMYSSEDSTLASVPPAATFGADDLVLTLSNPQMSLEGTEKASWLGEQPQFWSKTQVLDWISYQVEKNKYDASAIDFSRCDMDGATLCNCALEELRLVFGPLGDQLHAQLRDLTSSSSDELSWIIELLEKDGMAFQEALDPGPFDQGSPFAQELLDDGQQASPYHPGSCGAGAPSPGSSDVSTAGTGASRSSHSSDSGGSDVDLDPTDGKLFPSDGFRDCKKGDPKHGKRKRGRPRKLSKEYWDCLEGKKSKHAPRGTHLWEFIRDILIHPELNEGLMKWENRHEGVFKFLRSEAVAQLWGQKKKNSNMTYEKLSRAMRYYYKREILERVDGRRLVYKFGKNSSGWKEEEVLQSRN
In short: as §1

ETV1 = ETV1 (Homo sapiens, UniProt P50549 1-477); settings: protein: recombinant; tags: N-terminal GST; dsDNA, one strand shown
In short: as §1

ERF = biological target: T6, ERF (Homo sapiens, UniProt P50548 1-548); settings: protein: recombinant; tags: N-terminal GST; dsDNA, one strand shown
T6 sequence: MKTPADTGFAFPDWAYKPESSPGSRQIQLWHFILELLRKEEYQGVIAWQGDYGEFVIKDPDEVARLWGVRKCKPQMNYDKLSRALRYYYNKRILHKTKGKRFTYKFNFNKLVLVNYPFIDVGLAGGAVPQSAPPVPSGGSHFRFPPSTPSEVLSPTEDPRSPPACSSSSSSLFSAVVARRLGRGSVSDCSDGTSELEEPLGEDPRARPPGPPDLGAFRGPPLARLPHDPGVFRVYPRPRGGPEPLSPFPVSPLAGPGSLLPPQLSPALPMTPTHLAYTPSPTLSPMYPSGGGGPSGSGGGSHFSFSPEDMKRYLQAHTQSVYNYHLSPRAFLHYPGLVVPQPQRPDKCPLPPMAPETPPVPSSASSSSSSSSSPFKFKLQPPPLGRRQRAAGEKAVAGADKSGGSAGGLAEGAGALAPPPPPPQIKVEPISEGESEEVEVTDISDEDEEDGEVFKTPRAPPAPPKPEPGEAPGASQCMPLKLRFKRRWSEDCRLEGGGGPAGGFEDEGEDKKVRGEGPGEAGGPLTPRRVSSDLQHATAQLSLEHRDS
In short: as §1

ETV3L = biological target: T7, ETV3L (Homo sapiens, UniProt Q6ZN32 1-361); settings: protein: recombinant; tags: N-terminal GST; dsDNA, one strand shown
T7 sequence: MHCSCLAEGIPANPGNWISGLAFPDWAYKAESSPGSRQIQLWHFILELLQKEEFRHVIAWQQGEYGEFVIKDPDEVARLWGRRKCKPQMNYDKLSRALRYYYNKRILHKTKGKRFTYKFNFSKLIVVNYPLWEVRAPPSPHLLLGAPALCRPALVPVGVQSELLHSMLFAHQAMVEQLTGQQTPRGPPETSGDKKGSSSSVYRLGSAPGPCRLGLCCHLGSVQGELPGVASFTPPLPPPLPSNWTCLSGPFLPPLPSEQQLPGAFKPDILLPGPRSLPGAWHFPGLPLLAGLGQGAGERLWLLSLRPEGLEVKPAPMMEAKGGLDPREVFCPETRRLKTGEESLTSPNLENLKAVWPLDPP
In short: as §1

ETS2 = biological target: T8, ETS2 (Homo sapiens, UniProt P15036 1-469); settings: protein: recombinant; tags: N-terminal GST; dsDNA, one strand shown
T8 sequence: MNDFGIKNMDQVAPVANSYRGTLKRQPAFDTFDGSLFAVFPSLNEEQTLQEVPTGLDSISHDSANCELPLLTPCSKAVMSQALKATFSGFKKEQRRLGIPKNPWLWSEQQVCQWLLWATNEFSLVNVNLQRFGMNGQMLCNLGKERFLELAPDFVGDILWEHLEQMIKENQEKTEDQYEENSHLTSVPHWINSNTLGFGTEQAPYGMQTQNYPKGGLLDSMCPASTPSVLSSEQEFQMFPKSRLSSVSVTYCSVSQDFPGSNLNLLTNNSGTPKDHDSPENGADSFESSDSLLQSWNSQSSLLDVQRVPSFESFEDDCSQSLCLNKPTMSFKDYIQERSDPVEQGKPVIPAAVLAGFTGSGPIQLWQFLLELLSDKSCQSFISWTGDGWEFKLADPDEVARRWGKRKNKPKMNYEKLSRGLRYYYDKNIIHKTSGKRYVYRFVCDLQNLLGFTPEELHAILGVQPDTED
In short: as §1

SPDEF = biological target: T9, SPDEF (Homo sapiens, UniProt O95238 1-335); settings: protein: recombinant; tags: N-terminal GST; dsDNA, one strand shown
T9 sequence: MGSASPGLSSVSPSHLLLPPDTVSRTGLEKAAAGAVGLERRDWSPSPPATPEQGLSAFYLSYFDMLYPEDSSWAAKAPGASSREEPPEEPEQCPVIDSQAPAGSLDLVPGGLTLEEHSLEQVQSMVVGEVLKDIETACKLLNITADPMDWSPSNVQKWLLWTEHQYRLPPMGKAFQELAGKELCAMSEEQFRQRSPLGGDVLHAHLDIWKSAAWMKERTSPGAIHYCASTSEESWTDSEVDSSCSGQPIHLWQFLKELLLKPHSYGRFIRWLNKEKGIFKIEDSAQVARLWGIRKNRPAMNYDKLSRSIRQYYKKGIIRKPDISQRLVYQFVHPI
In short: as §1

ETV7 = biological target: T10, ETV7 (Homo sapiens, UniProt Q9Y603 1-341); settings: protein: recombinant; tags: N-terminal GST; dsDNA, one strand shown
T10 sequence: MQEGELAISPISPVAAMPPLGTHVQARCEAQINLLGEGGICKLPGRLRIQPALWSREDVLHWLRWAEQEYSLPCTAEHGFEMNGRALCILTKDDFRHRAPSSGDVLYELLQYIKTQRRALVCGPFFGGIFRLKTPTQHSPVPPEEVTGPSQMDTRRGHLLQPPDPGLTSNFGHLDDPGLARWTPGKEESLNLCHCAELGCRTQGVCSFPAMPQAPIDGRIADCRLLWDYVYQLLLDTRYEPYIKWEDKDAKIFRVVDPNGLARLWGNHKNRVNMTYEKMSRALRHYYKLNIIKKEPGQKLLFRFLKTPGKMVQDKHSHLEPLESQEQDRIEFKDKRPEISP
In short: as §1

ELF5 = biological target: T11, ELF5 (Homo sapiens, UniProt Q9UKW6-2 1-255); settings: protein: recombinant; tags: N-terminal GST; dsDNA, one strand shown
T11 sequence: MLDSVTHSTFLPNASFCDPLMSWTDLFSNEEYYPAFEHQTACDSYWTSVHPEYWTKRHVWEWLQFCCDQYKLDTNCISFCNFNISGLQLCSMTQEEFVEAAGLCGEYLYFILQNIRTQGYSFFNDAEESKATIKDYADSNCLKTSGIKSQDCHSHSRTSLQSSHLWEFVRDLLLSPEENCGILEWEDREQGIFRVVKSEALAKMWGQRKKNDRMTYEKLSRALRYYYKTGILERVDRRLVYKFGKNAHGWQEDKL
In short: as §1

ETV3 = biological target: T12, ETV3 (Homo sapiens, UniProt P41162-2 1-143); settings: protein: recombinant; tags: N-terminal GST; dsDNA, one strand shown
T12 sequence: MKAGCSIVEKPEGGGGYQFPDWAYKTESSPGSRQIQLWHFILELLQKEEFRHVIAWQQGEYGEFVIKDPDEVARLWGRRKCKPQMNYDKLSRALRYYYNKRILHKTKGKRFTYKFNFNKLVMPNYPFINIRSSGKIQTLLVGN
In short: as §1

ETV6 = ETV6 (Homo sapiens, UniProt P41212 1-452); settings: protein: recombinant; tags: N-terminal GST; dsDNA, one strand shown
In short: as §1

Chain of ELF4 (Q99607 whole entry): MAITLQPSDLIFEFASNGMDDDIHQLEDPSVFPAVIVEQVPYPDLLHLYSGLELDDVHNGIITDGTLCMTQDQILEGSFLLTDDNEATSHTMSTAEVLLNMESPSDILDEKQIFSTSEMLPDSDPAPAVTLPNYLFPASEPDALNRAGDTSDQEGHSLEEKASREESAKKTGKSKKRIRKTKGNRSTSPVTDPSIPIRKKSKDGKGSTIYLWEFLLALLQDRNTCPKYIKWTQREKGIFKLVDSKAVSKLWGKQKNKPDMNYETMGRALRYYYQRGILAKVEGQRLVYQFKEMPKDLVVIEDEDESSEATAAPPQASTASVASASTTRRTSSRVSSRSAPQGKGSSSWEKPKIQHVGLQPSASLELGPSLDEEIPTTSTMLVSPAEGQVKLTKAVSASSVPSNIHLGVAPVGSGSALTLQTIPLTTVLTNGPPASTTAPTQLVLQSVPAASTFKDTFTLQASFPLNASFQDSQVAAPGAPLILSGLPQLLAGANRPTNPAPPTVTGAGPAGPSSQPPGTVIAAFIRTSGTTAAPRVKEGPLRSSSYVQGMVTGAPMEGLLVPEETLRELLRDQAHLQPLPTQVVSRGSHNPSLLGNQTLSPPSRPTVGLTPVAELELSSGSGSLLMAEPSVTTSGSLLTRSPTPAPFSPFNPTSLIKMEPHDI
Chain of HSF1 (Q00613 whole entry): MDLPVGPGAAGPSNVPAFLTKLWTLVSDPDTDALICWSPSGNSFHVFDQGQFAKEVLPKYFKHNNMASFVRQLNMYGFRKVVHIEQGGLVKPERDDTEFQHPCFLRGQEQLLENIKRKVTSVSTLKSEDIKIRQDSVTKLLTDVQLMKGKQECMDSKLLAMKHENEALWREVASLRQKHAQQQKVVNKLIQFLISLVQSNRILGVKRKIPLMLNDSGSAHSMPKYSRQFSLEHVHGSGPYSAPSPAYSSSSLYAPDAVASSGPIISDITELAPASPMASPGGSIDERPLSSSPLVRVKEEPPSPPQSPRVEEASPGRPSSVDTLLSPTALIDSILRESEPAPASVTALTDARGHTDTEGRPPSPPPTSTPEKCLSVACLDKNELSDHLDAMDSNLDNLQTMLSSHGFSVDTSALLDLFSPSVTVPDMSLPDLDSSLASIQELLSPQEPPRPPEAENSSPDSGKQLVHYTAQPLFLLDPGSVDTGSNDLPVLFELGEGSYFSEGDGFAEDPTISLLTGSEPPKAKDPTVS
Chain of ETV5 (P41161 whole entry): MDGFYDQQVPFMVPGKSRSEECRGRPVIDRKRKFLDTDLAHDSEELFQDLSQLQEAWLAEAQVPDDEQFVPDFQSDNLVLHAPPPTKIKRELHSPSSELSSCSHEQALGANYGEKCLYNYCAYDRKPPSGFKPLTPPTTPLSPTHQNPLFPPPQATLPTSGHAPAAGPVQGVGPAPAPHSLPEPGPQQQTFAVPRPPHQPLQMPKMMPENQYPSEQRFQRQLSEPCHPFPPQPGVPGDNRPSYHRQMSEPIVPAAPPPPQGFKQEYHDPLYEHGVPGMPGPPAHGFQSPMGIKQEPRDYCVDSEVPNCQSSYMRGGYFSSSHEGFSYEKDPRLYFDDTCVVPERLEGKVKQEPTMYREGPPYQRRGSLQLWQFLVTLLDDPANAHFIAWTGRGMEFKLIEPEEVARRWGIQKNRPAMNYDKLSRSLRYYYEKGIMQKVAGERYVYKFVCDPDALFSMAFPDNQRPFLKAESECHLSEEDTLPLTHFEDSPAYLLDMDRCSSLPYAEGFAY
Chain of ETV6 (P41212 whole entry): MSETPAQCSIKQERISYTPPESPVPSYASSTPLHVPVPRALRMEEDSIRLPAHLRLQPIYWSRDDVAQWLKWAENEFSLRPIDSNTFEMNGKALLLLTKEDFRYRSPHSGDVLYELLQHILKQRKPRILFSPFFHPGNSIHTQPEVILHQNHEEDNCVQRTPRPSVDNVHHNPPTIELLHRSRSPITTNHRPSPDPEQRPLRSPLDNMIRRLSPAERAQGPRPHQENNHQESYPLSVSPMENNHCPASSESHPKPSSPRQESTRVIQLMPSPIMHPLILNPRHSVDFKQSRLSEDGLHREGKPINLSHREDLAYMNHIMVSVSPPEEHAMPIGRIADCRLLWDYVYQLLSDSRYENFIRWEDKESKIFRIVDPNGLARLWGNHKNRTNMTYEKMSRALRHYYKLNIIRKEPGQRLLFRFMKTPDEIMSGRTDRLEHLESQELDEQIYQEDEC
Chain of ETV1 (P50549 whole entry): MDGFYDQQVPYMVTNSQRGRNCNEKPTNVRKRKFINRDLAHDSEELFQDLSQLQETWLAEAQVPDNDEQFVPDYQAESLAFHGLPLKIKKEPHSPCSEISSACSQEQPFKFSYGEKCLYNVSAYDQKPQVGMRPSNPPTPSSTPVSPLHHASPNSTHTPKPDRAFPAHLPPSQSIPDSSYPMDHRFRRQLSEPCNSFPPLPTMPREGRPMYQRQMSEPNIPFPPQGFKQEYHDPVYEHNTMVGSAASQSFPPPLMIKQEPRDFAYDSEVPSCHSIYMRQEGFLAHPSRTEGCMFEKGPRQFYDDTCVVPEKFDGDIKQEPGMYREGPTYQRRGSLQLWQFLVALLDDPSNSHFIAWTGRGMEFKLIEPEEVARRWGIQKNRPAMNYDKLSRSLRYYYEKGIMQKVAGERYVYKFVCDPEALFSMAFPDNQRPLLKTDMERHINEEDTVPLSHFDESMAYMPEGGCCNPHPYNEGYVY

ATGGGC
binding signal (FEV): 1.28 fold enrichment (6-mer frequency, TF over GST control)
binding signal (ETV5): 1.25 fold enrichment (6-mer frequency, TF over GST control)
binding signal (HSF1): 1.03 fold enrichment (6-mer frequency, TF over GST control)
binding signal (SPIC): 1.35 fold enrichment (6-mer frequency, TF over GST control)
binding signal (ELF4): 1.35 fold enrichment (6-mer frequency, TF over GST control)
binding signal (ELK4): 1.49 fold enrichment (6-mer frequency, TF over GST control)
binding signal (ETV2): 1.17 fold enrichment (6-mer frequency, TF over GST control)
binding signal (ELF3): 1.24 fold enrichment (6-mer frequency, TF over GST control)
binding signal (ETV1): 1.19 fold enrichment (6-mer frequency, TF over GST control)
binding signal (ERF): 1.17 fold enrichment (6-mer frequency, TF over GST control)
binding signal (ETV3L): 1.3 fold enrichment (6-mer frequency, TF over GST control)
binding signal (ETS2): 1.28 fold enrichment (6-mer frequency, TF over GST control)
binding signal (SPDEF): 1.24 fold enrichment (6-mer frequency, TF over GST control)
binding signal (ETV7): 1.22 fold enrichment (6-mer frequency, TF over GST control)
binding signal (ELF5): 1.26 fold enrichment (6-mer frequency, TF over GST control)
binding signal (ETV3): 1.23 fold enrichment (6-mer frequency, TF over GST control)
binding signal (ETV6): 1.33 fold enrichment (6-mer frequency, TF over GST control)
